# Assay outcomes (PubChem BioAssay)
# Sampled rows, rich in hits. Any-hit rate of the full collection: about 1.7%.
# Neddylation inh: inhibitors of cullin neddylation, primary screen, biochemical, TR-FRET, uHTS, NAE and Ubc12; inhibition, % at 25 µM; 0.58% of 360,000 active; in the data active = inhibition above about 36%
# Target sequence (P61081 whole entry, looked up): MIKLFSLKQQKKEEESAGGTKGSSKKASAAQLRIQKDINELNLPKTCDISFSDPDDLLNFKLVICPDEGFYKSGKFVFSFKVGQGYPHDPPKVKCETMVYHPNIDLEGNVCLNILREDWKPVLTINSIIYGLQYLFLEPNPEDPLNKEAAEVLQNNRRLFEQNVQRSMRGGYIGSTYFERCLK
# Target sequence (Q13564 whole entry, looked up): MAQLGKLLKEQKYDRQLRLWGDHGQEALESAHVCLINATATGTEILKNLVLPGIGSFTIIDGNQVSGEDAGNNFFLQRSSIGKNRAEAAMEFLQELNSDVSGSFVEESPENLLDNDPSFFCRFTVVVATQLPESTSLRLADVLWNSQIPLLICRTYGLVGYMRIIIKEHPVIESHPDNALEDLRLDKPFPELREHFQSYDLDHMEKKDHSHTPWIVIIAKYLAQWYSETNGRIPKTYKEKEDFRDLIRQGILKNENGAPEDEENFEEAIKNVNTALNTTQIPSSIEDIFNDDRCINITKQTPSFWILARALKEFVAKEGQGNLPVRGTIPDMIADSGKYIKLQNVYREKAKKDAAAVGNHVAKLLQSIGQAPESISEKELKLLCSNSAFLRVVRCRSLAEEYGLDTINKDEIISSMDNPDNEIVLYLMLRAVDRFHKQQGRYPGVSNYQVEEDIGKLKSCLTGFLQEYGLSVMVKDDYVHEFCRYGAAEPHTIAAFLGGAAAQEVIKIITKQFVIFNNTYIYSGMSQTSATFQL
# ATG4B inhibitor: ATG4B protease inhibitors, primary screen, biochemical, fluorescence, uHTS; Cysteine protease ATG4B (Homo sapiens), Q9Y4P1; ATG4B cleavage of LC3-PLA2, NBD-HPC fluorescence, 1 h; inhibition, % at 8.33 µM; 0.51% of 340,000 active; in the data active = inhibition above about 40%
# SUMO1 PPI mod: modulators of SUMO1 protein-protein interactions, primary screen, biochemical, uHTS | 0.33% of 360,000 active | SUMO1 binding to a labelled peptide, TR-FRET, 1 h | inhibition, % at 20 µM; in the data active = inhibition above about 37%
# Rin1 Abl inh: inhibitors of Rin1-Abl protein binding, primary screen, biochemical, TR-FRET; Tyrosine-protein kinase ABL1 (Homo sapiens) + Ras and Rab interactor 1 (Homo sapiens), …; inhibition, % at 7.35 µM; 0.4% of 360,000 active; AID 588664, 2011; in the data active = inhibition above about 5%, passing the limit was not always enough
# ATG4B conf: ATG4B protease inhibitors, retest, confirmation, biochemical, fluorescence, single concentration | shares compounds with ATG4B inhibitor | ATG4B protease fluorescent substrate cleavage assay | inhibition, % at 8.33 µM | 92% of 320 active | AID 504757, 2011; in the data active = inhibition above about 39%
# PLA2 ctr: PLA2 enzyme inhibition, counter-screen for ATG4B inhibitor project, biochemical, single concentration, uHTS hits; shares compounds with ATG4B inhibitor; purified PLA2, NBD-C6-HPC fluorescence, 45 min; inhibition, % at 8.33 µM; 66% of 1,600 active; AID 588402, 2011; in the data active = inhibition above about 50%
# * = called active by the depositor; . = no result shown.
SMILES,Neddylation inh,ATG4B inhibitor,SUMO1 PPI mod,Rin1 Abl inh,PLA2 ctr,others
Cc1ccc(CNS(=O)(=O)c2ccc(C(C)(C)C)cc2)n1C,4,86*,-2,5,89*,
O=C(Nc1c(Cl)cccc1Cl)c1cc(-c2ccco2)on1,0,43*,2,2,42,ATG4B conf=67*
CC1(C)CC(=O)C=C(C#CC2(O)CCCCC2)C1,-6,.,-3,-5,.,
N#CC1=C(N)OC2=C(C(=O)CC(c3ccco3)C2)C1c1ccc(OCc2c(F)cccc2Cl)cc1 (centres undefined),-21,87*,13,0,89*,
NC(=O)CSc1nnc(CNc2cccc(Cl)c2)n1CCc1ccccc1,6,49*,0,4,66*,
Oc1ccc(C[C@@H]2CNC(=S)N2CCc2cc(C(F)(F)F)cc(C(F)(F)F)c2)cc1,-5,-14,2,1,.,
COc1ccc(C(=O)/C=C/c2ccc(OCc3ccccc3)cc2)cc1CSCC(=O)O,4,49*,8,-1,69*,
Cc1ccc(-c2nn(-c3ccccc3)cc2/C=C2\SC(=S)N(CC(=O)O)C2=O)cc1,-31,6,8,0,.,
CC(C)N1CC(=O)N2CSCC2C1=O (centres undefined),-3,.,-1,.,.,
Cc1cccc(CSc2nnc(-c3cccs3)n2Cc2ccco2)c1,6,68*,-2,4,67*,
Cc1ccc(-n2nnnc2SCC(=O)Nc2ccccc2-c2ccccc2)cc1C,-2,52*,-4,5,48,
CC1(C)COC(c2ccc3c(c2)OCO3)OC1,1,-7,3,1,.,
Cc1c(Cl)cccc1Nc1ccccc1C(=O)O,8,44*,14,2,44,ATG4B conf=57*
Cc1cc(=O)oc2c(C)c(OC(C)C(=O)N3CC[C@@]4(O)CCCC[C@H]4C3)ccc12 (some centres undefined),29,-7,1,0,.,
Fc1ccccc1C1CC(c2ccco2)=Nc2ccccc2S1 (centres undefined),21,53*,-9,-3,73*,
Cc1cc(C(=O)N/N=C/c2cc(Br)cc(Br)c2OC(=O)c2cccc(F)c2)n[nH]1,24,44*,7,1,42,
COc1cccc(-c2cc(NC=O)c3ncc(-c4ccc(C(C)=O)cc4)n3c2)c1,.,.,-26,-5,.,
COc1ccc(CN2C(=O)c3ccccc3C(/C=N\OCc3ccc(F)cc3)C2=O)cc1 (centres undefined),3,60*,13,-3,75*,
Cn1c(=O)c2cc(NC(=O)NCc3ccccc3)ccc2n1C/C=C/c1ccccc1,.,.,-5,3,.,
Cn1cccc1-c1nc2ccccc2n1Cc1ccccc1,27,43*,1,0,56*,
COCC(=O)Nc1ccc2c(c1)[C@@H]1C[C@H](CC(=O)OC)O[C@H](CO)[C@@H]1O2,-1,.,2,2,.,
O=C(CSc1nnc(CNC(=O)c2c(F)cccc2Cl)o1)NC1CCCCC1,0,-5,1,6,.,
CCc1nc2ccc(C(=O)NCCC(C)C)cn2c1N(C)Cc1nccs1,6,.,3,1,.,
O=C(CSc1nc2ccccc2c(=O)n1Cc1ccccc1)Nc1ccc(Br)cc1C(=O)O,4,45*,12,2,39,ATG4B conf=60*
O=C(c1nn(Cc2ccccc2)c(=O)c2ccccc12)N1CCN(C/C=C/c2ccccc2)CC1,-1,49*,2,-1,55*,
SMILES,Neddylation inh,ATG4B inhibitor,SUMO1 PPI mod,Rin1 Abl inh,PLA2 ctr,others
O=c1c2ccccc2nc(-c2ccoc2)n1CCc1ccccc1,11,42*,0,1,36,ATG4B conf=65*
CC1=C2C3OC(=O)C(C)C3CCC2(C)C=CC1=NO (centres undefined),-1,-10,-1,-2,.,
O=C1C(SCCO)=C(SCCO)C(=O)c2ccccc21,-26,44*,35,-2,-16,ATG4B conf=72*
O=C(O)CCCN1C(=O)/C(=C\c2ccco2)SC1=S,6,8,29,2,.,
O=C1c2cccc(Cl)c2C(=O)c2c1cccc2N1CCCC1,-42,48*,-8,-4,63*,
Cc1nc(NC(=O)c2ccccc2)sc1-c1csc(NCc2ccccc2)n1,-15,45*,1,2,66*,
CC1(C)Cc2c(sc(NC(=O)c3ccccc3)c2C(=O)O)CO1,16,-9,6,0,.,
Cn1cccc1-c1cc(C(=O)N/N=C/c2cc(Br)ccc2O)[nH]n1,26,49*,6,-2,56*,
CCOc1ccc2[nH]c3c(N4CCc5ccccc5C4)ncnc3c2c1,.,39,16,0,.,
Cc1cc(N/N=C/c2ccc(F)cc2)nc(NCc2ccccc2)n1,16,71*,-2,0,64*,
Cc1ccc(OCc2nnc(SCC(=O)c3ccccc3)n2Cc2ccco2)cc1,-5,60*,0,3,63*,
COc1cc(/C=C/C(=O)OCC(=O)N2CC(C)OC(C)C2)ccc1OCC#N (centres undefined),23,.,-16,-3,.,
N/C(=N/O)c1ccccc1N1CCC(Cc2ccccc2)CC1,2,40*,1,2,58*,
COc1ccc(Cl)cc1S(=O)(=O)NC(C)C(=O)NCCN1CCOCC1 (centres undefined),-14,-5,2,-4,.,
Cc1cccc(-n2c(C)cc(/C=C3\C(=N)N4N=C(CC(C)C)SC4=NC3=O)c2C)c1,.,12,-3,-6,.,
Cc1ccc(-c2nnc(Nc3ccc(CC(N)=O)cc3)c3ccccc23)cc1S(=O)(=O)NCCO,-1,84*,-25,4,87*,
O=C(N/N=C/c1coc2ccccc2c1=O)c1cccc([N+](=O)[O-])c1,1,46*,-15,-1,-12,
COc1ccc(Br)cc1/C=C(\C(=O)O)c1ccc(S(=O)(=O)N2CCCC2)s1,-4,67*,-2,0,76*,
COCCCNc1nc(SCc2ccccc2)nc2sc3c(c12)CCC3,0,23,6,4,.,
CC(C)NC(=O)c1cc(C2CCCCN2C(=O)OCCF)on1 (centres undefined),-1,.,5,-2,.,
